Test [1] is described as follows: NCI Yeast Anticancer Drug Screen. Data for the rad50 strain (AID 155).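 Also: 0% = growth of vehicle-only cultures of the same strain.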 The conditions noted are these: S. cerevisiae rad50 strain growth inhibition, active compounds read high. The essentials: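 Readout: growth inhibition relative to vehicle-treated cultures. Compound exposure was carried out in a genetically defined yeast strain deficient in DNA damage repair.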
A short description of test [2]: NCI Yeast Anticancer Drug Screen. Data for the mec2-1 strain (AID 157). The settings on record: S. cerevisiae mec2-1 strain, active compounds read high. The essentials: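 Mutant yeast (mec2-1) grown with compound; growth inhibition relative to vehicle control reported.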
Test [3] in a line: NCI Yeast Anticancer Drug Screen. Data for the sgs1 mgt1 strain (AID 161).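 Also: 0% = growth of cultures given vehicle only.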 The conditions noted are these: S. cerevisiae sgs1 mgt1 strain, active compounds read high. The essentials: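 Percent growth inhibition was derived by comparing compound-exposed mutant yeast with vehicle-exposed cultures. The strain carries alterations in DNA damage repair.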
Test [4] can be described thus: NCI Yeast Anticancer Drug Screen. Data for the cln2 rad14 strain (AID 165).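 Also: 0% = growth equal to vehicle treated cultures.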 The conditions noted are these: S. cerevisiae cln2 rad14 strain, active compounds read high. An outline of the steps:
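Readout is yeast growth inhibition versus vehicle-treated controls, using a strain with cln2 and rad14 alterations exposed to compound.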

The nature of test [5]: NCI Yeast Anticancer Drug Screen. Data for the bub3 strain (AID 167). The conditions noted are these: S. cerevisiae bub3 mutant strain, active compounds read high. The essentials: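 Readout: yeast growth inhibition, expressed relative to vehicle-only wells. The test organism is a mutant strain from a panel with lesions in DNA repair or checkpoint genes.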
Test [6] in a line: NCI Yeast Anticancer Drug Screen. Data for the mlh1 rad18 strain (AID 175). The settings on record: S. cerevisiae mlh1 rad18 strain growth inhibition, active compounds read high. An outline of the steps: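 Genetically defined yeast (DNA repair-deficient) exposed to compounds; growth inhibition determined relative to vehicle.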
The mark [7] stands for this setting: at 5.0 µM (retest, dose inferred, filed as 0.5).
Where [8] appears, read: at 50.0 µM (retest, dose inferred, filed as 5.0).

Drawing on PubChem BioAssay (NCI), this text covers growth inhibition for ten molecules.

About 79,000 compounds went through this panel and 15% of them were active in at least one assay; those are over-represented in the sample as a whole. Unmarked numbers belong to inactive results. The source made the active and inactive calls. Rule as the data show it: active = growth inhibition above about 70%; inactive = the rest.

`NC(=S)N/N=C/c1ccc(Cl)s1`: the growth inhibition in test [1] (setting [7]) was -5%; in test [1] (setting [8]), 80% (active); in test [1] (at 50.0 µM), 87.2% (active); in test [2] (setting [7]), -8%; in test [2] (setting [8]), 29%; in test [2] (at 50.0 µM) it was 47.5%. The growth inhibition is -5% in test [3] (setting [7]); 36% in test [3] (setting [8]); 67.6% in test [3] (at 50.0 µM); -17% in test [4] (setting [7]); 9% in test [4] (setting [8]); 11.7% in test [4] (at 50.0 µM). In addition, the growth inhibition in test [5] (setting [7]) was -5%; in test [5] (setting [8]), 62%; in test [5] (at 50.0 µM), 57.5%; in test [6] (setting [7]), -6%; in test [6] (setting [8]), 44%; in test [6] (at 50.0 µM), 87% (active).

Take `COc1ccc(C2C3=C(CCCC3=O)Oc3cc4c(cc32)OCO4)cc1` (stereo not given): the growth inhibition in test [1] (setting [7]) was 2%; in test [1] (setting [8]) it was 68%; in test [1] (at 50.0 µM), 98% (active); in test [2] (setting [7]), 5%; in test [2] (setting [8]) it was 76% (active); in test [2] (at 50.0 µM) it was 96.7% (active). Also, the growth inhibition in test [3] (setting [7]) was -6%; in test [3] (setting [8]), 64%; in test [3] (at 50.0 µM), 97.3% (active); in test [4] (setting [7]) it was 22%; in test [4] (setting [8]), 67%; in test [4] (at 50.0 µM) it was 96.3% (active). The growth inhibition was -2% in test [5] (setting [7]); 79% (active) in test [5] (setting [8]); 95.9% (active) in test [5] (at 50.0 µM); 0% in test [6] (setting [7]); 91% (active) in test [6] (setting [8]); 98.2% (active) in test [6] (at 50.0 µM).

`Nc1ccc(-c2nc3ccccc3s2)cc1Br`: the growth inhibition in test [1] (setting [7]) was 33%; in test [1] (setting [8]), 74% (active); in test [1] (at 50.0 µM), 8%; in test [2] (setting [7]) it was 24%; in test [2] (setting [8]), 77% (active); in test [2] (at 50.0 µM), 18.8%. Besides, the growth inhibition was 31% in test [3] (setting [7]); 97% (active) in test [3] (setting [8]); 21.1% in test [3] (at 50.0 µM); 27% in test [4] (setting [7]); 63% in test [4] (setting [8]); 10.8% in test [4] (at 50.0 µM). For the same molecule, the growth inhibition is 28% in test [5] (setting [7]); 96% (active) in test [5] (setting [8]); 52% in test [5] (at 50.0 µM); 34% in test [6] (setting [7]); 88% (active) in test [6] (setting [8]); 55.9% in test [6] (at 50.0 µM).

In the case of `CCOc1c(Br)cc(Br)cc1/C=N/NS(=O)(=O)c1ccc(C)cc1`, the growth inhibition in test [1] (setting [7]) was 41%; in test [1] (setting [8]) it was 90% (active); in test [1] (at 50.0 µM), 75.7% (active); in test [2] (setting [7]), 26%; in test [2] (setting [8]), 88% (active); in test [2] (at 50.0 µM), 74.5% (active). The growth inhibition in test [3] (setting [7]) is 38%; in test [3] (setting [8]), 90% (active); in test [3] (at 50.0 µM), 82.2% (active); in test [4] (setting [7]) it was 30%; in test [4] (setting [8]), 87% (active); in test [4] (at 50.0 µM) it was 82.6% (active). The growth inhibition is 45% in test [5] (setting [7]); 85% (active) in test [5] (setting [8]); 72.2% (active) in test [5] (at 50.0 µM); 48% in test [6] (setting [7]); 91% (active) in test [6] (setting [8]); 75% (active) in test [6] (at 50.0 µM).

For `O=S(=O)(Nc1ccnn1-c1ccccc1)c1ccc(N=Cc2c3ccccc3nc3cc(Cl)ccc23)cc1`, the growth inhibition in test [1] (setting [7]) was 22%; in test [1] (setting [8]), 29%; in test [1] (at 50.0 µM), 96.8% (active); in test [2] (setting [7]), 12%; in test [2] (setting [8]), 12%; in test [2] (at 50.0 µM), 96.7% (active). For the same molecule, the growth inhibition in test [3] (setting [7]) was 10%; in test [3] (setting [8]), 7%; in test [3] (at 50.0 µM) it was 96.4% (active); in test [4] (setting [7]), -1%; in test [4] (setting [8]) it was -1%; in test [4] (at 50.0 µM) it was 68.7%. In addition, the growth inhibition in test [5] (setting [7]) is 17%; in test [5] (setting [8]), 17%; in test [5] (at 50.0 µM), 67.9%; in test [6] (setting [7]), 10%; in test [6] (setting [8]) it was 19%; in test [6] (at 50.0 µM), 97.5% (active).

For the molecule `Cc1cc(/C=C/c2cccc[n+]2C)c(C)n1-c1ccccc1`, the growth inhibition in test [1] (setting [7]) is 4%; in test [1] (setting [8]) it was 85% (active); in test [1] (at 50.0 µM), 96% (active); in test [2] (setting [7]) it was -1%; in test [2] (setting [8]), 93% (active); in test [2] (at 50.0 µM) it was 91.6% (active). The growth inhibition is 1% in test [3] (setting [7]); 90% (active) in test [3] (setting [8]); 95.8% (active) in test [3] (at 50.0 µM); -4% in test [4] (setting [7]); 85% (active) in test [4] (setting [8]); 90.8% (active) in test [4] (at 50.0 µM). Moreover, the growth inhibition was -8% in test [5] (setting [7]); 85% (active) in test [5] (setting [8]); 17.1% in test [5] (at 50.0 µM); 6% in test [6] (setting [7]); 94% (active) in test [6] (setting [8]); 93.7% (active) in test [6] (at 50.0 µM).

Regarding `O=C(O/N=C1/CCCC/C1=C\c1ccccc1)c1ccccc1`, the growth inhibition in test [1] (setting [7]) is 24%; in test [1] (setting [8]), 86% (active); in test [1] (at 50.0 µM) it was 76.2% (active); in test [2] (setting [7]) it was 17%; in test [2] (setting [8]) it was 95% (active); in test [2] (at 50.0 µM), 88.3% (active). The growth inhibition in test [3] (setting [7]) was 51%; in test [3] (setting [8]), 94% (active); in test [3] (at 50.0 µM), 85.8% (active); in test [4] (setting [7]), 47%; in test [4] (setting [8]), 97% (active); in test [4] (at 50.0 µM) it was 87% (active). Also, the growth inhibition in test [5] (setting [7]) is 53%; in test [5] (setting [8]), 94% (active); in test [5] (at 50.0 µM), 81.1% (active); in test [6] (setting [7]) it was 19%; in test [6] (setting [8]), 82% (active); in test [6] (at 50.0 µM) it was 81.7% (active).

Consider `O=C(CN(Cc1ccccc1)Cc1ccccc1)c1ccccc1`, for which the growth inhibition in test [1] (setting [7]) was -2%; in test [1] (setting [8]) it was 31%; in test [1] (at 50.0 µM) it was 19.6%; in test [2] (setting [7]), 1%; in test [2] (setting [8]), 34%; in test [2] (at 50.0 µM), -1.8%. Besides, the growth inhibition in test [3] (setting [7]) is -2%; in test [3] (setting [8]), 33%; in test [3] (at 50.0 µM), 16.9%; in test [4] (setting [7]), 3%; in test [4] (setting [8]), 45%; in test [4] (at 50.0 µM), 1.75%. Moreover, the growth inhibition was 4% in test [5] (setting [7]); 89% (active) in test [5] (setting [8]); 79.7% (active) in test [5] (at 50.0 µM); -1% in test [6] (setting [7]); 57% in test [6] (setting [8]); 15.4% in test [6] (at 50.0 µM).

Regarding `CCCCN(CCCC)Cc1cc(Nc2c3ccc(Cl)cc3nc3ccc(OC)cc23)ccc1O`, the growth inhibition in test [1] (setting [7]) is 4%; in test [1] (setting [8]), 91% (active); in test [1] (at 50.0 µM) it was 79.2% (active); in test [2] (setting [7]), 10%; in test [2] (setting [8]), 56%; in test [2] (at 50.0 µM) it was 86.7% (active). Moreover, the growth inhibition was -19% in test [3] (setting [7]); 95% (active) in test [3] (setting [8]); 75.4% (active) in test [3] (at 50.0 µM); -4% in test [4] (setting [7]); 23% in test [4] (setting [8]); 89.5% (active) in test [4] (at 50.0 µM). Besides, the growth inhibition in test [5] (setting [7]) was -3%; in test [5] (setting [8]), 36%; in test [5] (at 50.0 µM), 58.4%; in test [6] (setting [7]), 7%; in test [6] (setting [8]) it was 79% (active); in test [6] (at 50.0 µM), 98.1% (active).

As for `O=C(CC1(O)C(=O)Nc2c(Cl)cc(Cl)cc21)c1ccc(Br)cc1` (stereo not given), the growth inhibition in test [1] (setting [7]) is 3%; in test [1] (setting [8]), 3%; in test [1] (at 50.0 µM), 93.1% (active); in test [2] (setting [7]), -9%; in test [2] (setting [8]), -9%; in test [2] (at 50.0 µM), 92% (active). For the same molecule, the growth inhibition is -23% in test [3] (setting [7]); -23% in test [3] (setting [8]); 92% (active) in test [3] (at 50.0 µM); -8% in test [4] (setting [7]); -8% in test [4] (setting [8]); 91.8% (active) in test [4] (at 50.0 µM). Further, the growth inhibition in test [5] (setting [7]) was 7%; in test [5] (setting [8]), 7%; in test [5] (at 50.0 µM) it was 94.3% (active); in test [6] (setting [7]), -1%; in test [6] (setting [8]), -1%; in test [6] (at 50.0 µM), 92.7% (active).
